# This is a sample that favours compounds with a hit; in the whole collection about 16% have one here.
# TDP1 inh: qHTS Assay for Inhibitors of Tyrosyl-DNA Phosphodiesterase (TDP1). Tyrosyl-DNA phosphodiesterase 1 (Homo sapiens), Q9NUW8. recombinant TDP1, AlphaScreen DNA substrate cleavage. Potency, µM (titrated, usually from 130 µM), inactives show at the top dose activity change, negative = inhibition, most hits filed as inhibitors. hit rate 0.28% among 350,000; further: potency means the concentration at half of the fitted maximal effect; on the % scale 0 is the no-effect control and ±100 the full control effect; nearly all actives have a fitted effect of over 40% in size
# Target sequence (Q9NUW8 whole entry, looked up): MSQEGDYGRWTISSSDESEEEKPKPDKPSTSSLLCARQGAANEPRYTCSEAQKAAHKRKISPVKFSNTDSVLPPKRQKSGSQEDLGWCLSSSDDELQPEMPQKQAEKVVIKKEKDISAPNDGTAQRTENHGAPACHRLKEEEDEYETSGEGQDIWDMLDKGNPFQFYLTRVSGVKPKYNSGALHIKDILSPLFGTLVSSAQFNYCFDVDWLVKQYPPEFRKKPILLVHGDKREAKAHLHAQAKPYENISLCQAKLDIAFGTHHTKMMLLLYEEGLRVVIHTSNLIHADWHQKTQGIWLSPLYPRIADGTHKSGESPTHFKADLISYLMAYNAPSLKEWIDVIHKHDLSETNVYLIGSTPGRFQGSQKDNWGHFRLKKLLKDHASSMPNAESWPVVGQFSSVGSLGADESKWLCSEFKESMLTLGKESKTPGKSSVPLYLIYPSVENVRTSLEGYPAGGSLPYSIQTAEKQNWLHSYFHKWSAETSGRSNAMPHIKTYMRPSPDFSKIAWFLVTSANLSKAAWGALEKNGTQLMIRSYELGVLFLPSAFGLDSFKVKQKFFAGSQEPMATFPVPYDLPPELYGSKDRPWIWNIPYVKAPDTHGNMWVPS
#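 Recombinant human Tdp1 (E. coli-expressed, 1 nM final) preincubated with compounds 15 min at room temperature, then 5'-biotin/3'-phosphotyrosine-FITC DNA substrate (15 nM final) added for 5 min. AlphaScreen beads (10 ug/ml final) added 10 min; cleavage lowers signal.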
# TDP1 cell CPT: qHTS for Inhibitors of human tyrosyl-DNA phosphodiesterase 1 (TDP1): qHTS in cells in presence of CPT | chicken DT40 Tdp1-/-;hTDP1 cells + 20 nM CPT, ATP luminescence, 48 h | Potency, µM (titrated, usually from 46.2 µM), for the others: at the top dose activity change, negative = growth inhibition, actives largely listed as inhibitors | hit rate 12% among 420,000 | AID 686979, 2013; further: potency means the concentration at half of the fitted maximal effect; on the % scale 0 is the no-effect control and ±100 the full control effect; nearly all actives have a fitted effect of over 55% in size
#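 Cell growth measured by CellTiter-Glo luminescence after a minimum 48 h, 37 C compound exposure with 20 nM CPT in Tdp1-knockout DT40 cells stably expressing hTDP1, seeded 400/well; qHTS titration format.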
# uPA surface inh: qHTS for Inhibitors of Cell Surface uPA Generation | cell surface uPA generation assay, qHTS | Potency, µM (top dose mostly 38.3 µM), for inactives: at the highest dose activity change, negative = inhibition, actives largely listed as inhibitors | hit rate 0.31% among 330,000 | AID 540303, 2011; active means well fitted inhibition curve with a large enough effect; inconclusive means small, poorly fitted or top-dose-only effect; inactive means no such curve, though single readings can be large or run the other way; tested in mouse RAW 264.7 cells; further: potency means the concentration at half of the fitted maximal effect; on the % scale 0 is the no-effect control and ±100 the full control effect; nearly all actives have a fitted effect of over 55% in size
# miR-21 reporter: qHTS Assay for Modulators of miRNAs and/orActivators of miR-21 | AID 2288, 2010 | HeLa miR-21 FLuc reporter, luciferase, 48 h | Potency, µM (series often up to 38.3 µM), inactives show at the highest dose activity change, positive = activation, actives largely listed as activators | 340,000 tested, under 10 active;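 further: % of control where 0% means no effect; miR-21 action dims this reporter so a rising signal means less miR-21 action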
#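 HeLa cells endogenously expressing miR-21, stably carrying CMV-driven firefly luciferase with a downstream miR-21 binding site, 2000 cells/well. Titrations up to approximately 40 uM, 48 hours; luciferase luminescence read.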
# TDP1 cell noCPT: qHTS for Inhibitors of human tyrosyl-DNA phosphodiesterase 1 (TDP1): qHTS in cells in absence of CPT | DT40 Tdp1-/- hTDP1 cells, no CPT, ATP luminescence, 48 h | Potency, µM (series often up to 46.2 µM), inactives show at the top dose activity change, negative = growth inhibition, most hits filed as inhibitors | hit rate 15% among 420,000 | AID 686978, 2013; further: potency means the concentration at half of the fitted maximal effect; on the % scale 0 is the no-effect control and ±100 the full control effect; nearly all actives have a fitted effect of over 55% in size
#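 Readout: luminescence from CellTiter-Glo after 30 min in the dark at RT. Cells: DT40 Tdp1-/- with stable hTDP1, 400/well. Exposure: compounds alone, ≥48 hr, 37 °C.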
# An asterisk follows results filed as active; ? = inconclusive; . = no result given; ! = not confirmed by another sample; [ ] = remark or other dose. Unless noted, the call rests on the fitted dose curve; in most records, active means well fitted curve in the direction sought with a large enough effect; inconclusive means small, poorly fitted or top-dose-only effect, or another doubt; inactive means no such curve, though single readings can be large; an effect the other way counts as inactive or inconclusive.
SMILES,TDP1 inh,TDP1 cell CPT,uPA surface inh,miR-21 reporter,TDP1 cell noCPT
CC(C)c1c(O)ccc2c1CC[C@H]1C(C)(C)CCC[C@]21C,.,13µM*,1%,.,?
Nc1c(Cl)ncnc1N/N=C/c1cccc(O)c1,.,-18%,?,-62%,-7%
O=C(CNC(=O)c1cccs1)N/N=C/c1ccc(Cl)cc1,0%,0%,-5%,2%,0%
Cc1cc(C=O)sc1[B-](F)(F)F,.,-1%,-5%,.,-12%
C=CC[C@H](CC(=O)NCCO)C(=O)NCCOC(=O)[C@@H](CC=C)Cc1ccc(F)cc1,0%,-3%,5%,.,-12%
CCOc1ccc(C(=O)NCC(=O)OCC(=O)c2ccc3c(c2)-c2ccccc2C3)cc1,-1%,3%,8%,-16%,1%
N#C/C(=N\Nc1ccc(Cl)cc1)C(=O)c1ccsc1,7%,16µM*,-5%,22%,23µM*
O=C(CC1S/C(=N\S(=O)(=O)c2ccc(F)cc2)N(c2ccccc2)C1=O)Nc1ccccc1 (stereo not drawn),1%,?,2%,-2%,-11%
NC(=O)/C=C\C(=O)Nc1cccc(C(F)(F)F)c1,4%,5.2µM*,?,1%,21µM*
CC(C)(C)c1ccc(OCCCCCCN2CCNCC2)cc1,.,18µM*,2%,.,8.2µM*
Cc1onc(-c2ccccc2)c1C(=O)Nc1cc(C(F)(F)F)ccc1N1CCOCC1,3%,3.7µM*,-13%,22%,2.9µM*
CCOC(=O)c1cnc(SSc2ncc(C(=O)OCC)c(N)n2)nc1N,.,23µM*,12%,-3%,15µM*
Cn1c(-c2ccc3c(c2)OCO3)cnc1NCc1ccccc1Cl,-7%,?,-27%,-38%,15µM*
CN(C)N=Nc1ccc(-c2cn(Cc3ccccc3)cn2)cc1,.,0%,3%,-41%,26µM*
CC(C)c1ccc(NC(=O)C(c2ccc3c(c2)OCO3)N2CCCCC2)cc1 (stereo not drawn),3%,18µM*,-5%,-3%,23µM*
Cc1ccc(OCCCCn2ccnc2C)c(C)c1,12%,?,-4%,8%,?
Cc1ccnc(NC(=O)c2ccccc2NC(=O)c2ccc(Cl)cc2Cl)c1,2%,3.7µM*,2.8µM*,12%,1.8µM*
O=C(Cn1cnnn1)Nc1ccccc1Cc1ccccc1,-1%,-4%,2%,-4%,-28%
CN(C)CC(C)(C)CNS(=O)(=O)c1ccc(Cl)c(Cl)c1,2%,-24%,13%,-3%,2.3µM*!
Cc1ccsc1C(=O)OCC(=O)c1ccc(OC(F)F)cc1,1%,-4%,-6%,.,-18%
CSc1nc(Nc2cccc(C)c2)c(C#N)c(-c2ccccc2)n1,3%,?,.,-3%,?
COc1ccc2nc(C)cc(Nc3ccccc3O)c2c1,1%,23µM*,-20%,8%,?
CCc1cccc(NC(=O)CCc2c(C)nn(-c3ccc(N4CCCCC4)nn3)c2C)c1,8%,-25%,-11%,15%,?
O=C(Nc1cccc(F)c1)c1ccc(-c2ccccc2Cl)o1,-5%,?,-7%,-66%,16µM*
COc1cccc(-c2nnc(-c3ccc4ccccc4c3)o2)c1,.,?,-7%,.,-27%
